Experimental data reported in ChEMBL document CHEMBL3988442, “University of Dundee, Small-Polar-MMV Screening Library” (2021).
Out of some 48,000 compounds screened, about 13,000 (27%) showed an effect of 50% or more. The list shows a part of the results.

test system: Wolbachia pipientis; assay: Anti-Wolbachia Cell-Based Screen; format: functional; set-up: scale not given: in the data most compounds retested in dose-response had high values; conditions: 5 µM

Compared with Cc1nn(C)cc1CN(C)Cc1cc2c(cc1OC(F)F)OCO2, COc1ccc(C(=O)N(Cc2cnn(C)c2)C(C)C)cc1OC(F)F is higher in “Percent Effect” value: 5.231% for the first, 110.3% for the second.

Compared with CCS(=O)(=O)N1CCC(c2nccn2Cc2ccncc2)CC1, Cc1ncsc1C(=O)N(C)CCc1ccncc1 is lower in “Percent Effect” value: 17.72% for the first, -1.181% for the second.

Going from COc1cccc(OCCCc2cc(C#N)ccn2)c1 to CN(C)CCOc1ccc(CNC(=O)c2cccc3[nH]ncc23)cc1, the “Percent Effect” value rises from -11.05% to -2.455%.

Going from Cc1cccc(C(C(=O)NCc2nc(-c3cccnc3)no2)N(C)C)c1 (stereo unspecified) to Cc1noc(C)c1C(=O)N(C)C(C)c1ccncc1 (stereo unspecified), the “Percent Effect” value falls from -3.627% to -19.42%.

Going from CC1=C[C@@H](CN2CCOCC2)[C@H](C(C)C)C[C@H]1Cc1nnc(C)o1 to Cn1nc2c(cc1=O)CN(Cc1nnc(C3CC3)o1)CC2, the “Percent Effect” value rises from -6.193% to 7.472%.

Going from Cc1sc(Br)cc1S(=O)(=O)NCCCN.Cl to Cc1sc(Br)cc1S(=O)(=O)NCCN.Cl, the “Percent Effect” value falls from -10.31% to -12.99%.

Compared with Cc1cc(F)c(S(=O)(=O)NCC(C)(C)N)cc1F.Cl, Cc1cc(S(=O)(=O)NCC(C)(O)CN(C)C)c(F)cc1F (stereo unspecified) is lower in “Percent Effect” value: 99.53% for the first, 86.13% for the second.

Going from Cc1cc(F)c(S(=O)(=O)NCc2ccnc(N(C)C)n2)cc1F to Cc1c(F)cccc1S(=O)(=O)NCC(C)(C)CC(C)O (stereo unspecified), the “Percent Effect” value falls from -5.146% to -11.41%.

Going from Cc1cc2[nH]cc(C(=O)N3CCCCC3c3ccc(F)cc3)c(=O)n2n1 (stereo unspecified) to Cc1[nH]c(=O)[nH]c(=O)c1CC(=O)N1CCC(Oc2ccc(F)cc2)CC1, the “Percent Effect” value falls from -0.32% to -20.3%.

Going from COc1ccccc1CC1CCCN(CCN2CCOC2=O)C1 (stereo unspecified) to CCN1CC(C(=O)N2CCC(Oc3ccccc3C)CC2)CC1=O (stereo unspecified), the “Percent Effect” value rises from -15.91% to -3.691%.

Compared with Cc1cccc(OC2CCN(C(=O)NCCn3ccnc3)CC2)c1C, Br.Cc1ccccc1OC1CCN(CC(=O)Nc2ccn(C)n2)CC1 is higher in “Percent Effect” value: -9.4% for the first, 95.2% for the second.

First: Cc1ccccc1OC1CCN(CC(=O)Nc2c(C)nn(C)c2C)CC1
Second: Cc1ccccc1OC1CCN(CC(=O)Nc2cn(C)nc2C)CC1
The “Percent Effect” value of the first is lower: 133% for the first, 143.3% for the second.

Going from Cc1nn(C)c(C)c1NC(=O)CNC(c1ccccc1)C1CCC1 (stereo unspecified) to Br.Cc1ccccc1OC1CCN(CC(=O)Nc2cnn(C)c2C)CC1, the “Percent Effect” value rises from -2.911% to 127.8%.

Compared with COCCN1C[C@H]2CC[C@@H]1CN(CC(=O)Nc1ccn(C)n1)C2, Cn1ccc(NC(=O)CN2C[C@H]3CC[C@@H]2CN(Cc2ccccn2)C3)n1 is lower in “Percent Effect” value: 0.2654% for the first, -23.26% for the second.

Compared with Cc1nn(C)c(C)c1NC(=O)CN1CCOC(Cn2cccn2)C1 (stereo unspecified), CCn1cc(NC(=O)CN2CCC(Oc3ccccc3C)CC2)c(C)n1 is higher in “Percent Effect” value: -5.215% for the first, 103.8% for the second.

Compared with CC(=O)c1ccc(CN2CC(Oc3ccccc3C)C2)cc1, CC(=O)c1cccc(CN2CC(Oc3ccccc3C)C2)c1 is higher in “Percent Effect” value: 1.561% for the first, 6.758% for the second.

First: Cc1cccc2sc(NC(=O)CN3CCC(C)CC3)nc12
Second: CCn1cc(NC(=O)CN2CCC(Oc3ccc(F)cc3)CC2)c(C)n1.Cl
The “Percent Effect” value of the first is lower: -4.691% for the first, 113.2% for the second.

First: CC(O)CNC(=O)NCCCN1CCN(c2ncccn2)CC1 (stereo unspecified)
Second: COCCCOc1ccc(C(=O)N(Cc2cnn(C)c2)C(C)C)cn1
The “Percent Effect” value of the first is lower: -2.851% for the first, 5.983% for the second.

Compared with CCOCCn1nnc(C2(NC(=O)c3ccccc3)CCCC2)n1, CN(C)C(=O)CCCNc1ncc2c(n1)CCN2c1ccccc1 is lower in “Percent Effect” value: -1.903% for the first, -14.16% for the second.

Compared with Cn1c(=O)oc2ccc(NC(=O)N3CCSCC3)cc21, Cc1csc(CNC(=O)Nc2ccc3c(c2)OCO3)n1 is higher in “Percent Effect” value: -14.24% for the first, 95.91% for the second.

First: O=C(Nc1ccccc1)c1ccc2c(c1)C1(CCCCC1)CN2.O=C(O)C(F)(F)F
Second: NS(=O)(=O)c1ccc(NC(=O)CSc2ccc3c(c2)CCC3)cc1
The “Percent Effect” value of the first is lower: 15.72% for the first, 16.99% for the second.

Going from CCOC(CC)C(=O)NCc1cccc(N2CCCCC2=O)c1 (stereo unspecified) to CCOc1ccc(C(=O)N(Cc2cnn(C)c2)C(C)C)cc1OCC, the “Percent Effect” value rises from -0.7778% to 111.9%.

Compared with N#Cc1ccc(OC2CCN(CC(=O)NCC(F)(F)F)CC2)cc1, CCOc1ccc(C(=O)N(Cc2cnn(C)c2)C(C)C)cc1 is lower in “Percent Effect” value: 6.533% for the first, -5.805% for the second.

Compared with O=c1[nH]c(N2CCN(C3CC3)CC2)nc2c1cnn2-c1ccccc1, Cc1ccc(CNC2(Cc3cc(-c4ccccn4)on3)COC2)o1 is lower in “Percent Effect” value: 4.194% for the first, -9.349% for the second.

Going from O=C(NCc1cccs1)NCC(O)(c1cccs1)C1CC1 (stereo unspecified) to Cc1ncsc1CNC(=O)NCC1(c2ccc3c(c2)OCO3)CC1, the “Percent Effect” value rises from 4.96% to 120.8%.

Going from Cc1csc(CNC(=O)N(C)Cc2ccc3c(c2)OCO3)n1 to Cc1csc(CNC(=O)Cc2ccc3c(c2)OCCO3)n1, the “Percent Effect” value rises from -4.172% to -1.573%.

Going from Cc1csc(CNC(=O)NCCc2ccc3c(c2)OCCO3)n1 to Cc1csc(CNC(=O)NCc2ccc3c(c2)OCCO3)n1, the “Percent Effect” value falls from -0.3298% to -13.77%.

Compared with Cc1n[nH]cc1CNCC1(c2ccc3c(c2)OCO3)CCOCC1.Cl, Cc1csc(CNC(=O)NCC2(c3ccc4c(c3)OCO4)CC2)n1 is higher in “Percent Effect” value: 4.447% for the first, 126.6% for the second.

First: Cc1ncsc1CNC(=O)N(Cc1ccccc1)CC(C)(C)O
Second: COc1cc(C(=O)N(Cc2cnn(C)c2)C(C)C)ccc1C
The “Percent Effect” value of the first is lower: -10.76% for the first, 113.7% for the second.

Compared with Cc1ccc(CN2CCc3c(C(=O)N(C)C)n[nH]c3C2)o1, COc1ccc(C(=O)N(Cc2cnn(C)c2)C(C)C)cc1Br is higher in “Percent Effect” value: -11.98% for the first, 9.999% for the second.

Going from COc1cc(C(=O)N(Cc2cnn(C)c2)C(C)C)ccc1OCC(N)=O to COc1cc(C(=O)N(Cc2cnn(C)c2)C(C)C)ccc1OC(C)C, the “Percent Effect” value rises from 4.705% to 121.6%.

First: CCSc1cc(C(=O)N(Cc2cnn(C)c2)C(C)C)ccn1
Second: COc1ccc(CN(Cc2cnn(C)c2)CC(C)C)cn1
The “Percent Effect” value of the first is higher: -10.41% for the first, -28.68% for the second.

Going from CC(C)N(Cc1ccc(C(F)(F)F)nc1)Cc1cnn(C)c1 to Cc1ccc(NC(=O)N(C)Cc2cnn(C)c2)cc1OCC(F)F, the “Percent Effect” value falls from 15.8% to -4.297%.
